Measured values published in PubChem BioAssay AID743332 (Broad Institute, 2014).
Potency and affinity values are given separately.

Target: Caspase-6 (Homo sapiens) (UniProt P55212)
Assay: human caspase-6 inhibitors, dose response, biochemical, VEID-R110 fluorescence, dry powder retest (AID 743332)
Settings: purified caspase-6, Z-VEID-R110 cleavage fluorescence; series mostly up to 35 µM; activity change, negative = inhibition: at the top concentration;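 active means at least 35% decrease in signal relative to neutral control well mean; inactive means the rest, opposite-direction activity included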

Chain of Caspase-6 (Homo sapiens) (P55212 24-179 limits assumed): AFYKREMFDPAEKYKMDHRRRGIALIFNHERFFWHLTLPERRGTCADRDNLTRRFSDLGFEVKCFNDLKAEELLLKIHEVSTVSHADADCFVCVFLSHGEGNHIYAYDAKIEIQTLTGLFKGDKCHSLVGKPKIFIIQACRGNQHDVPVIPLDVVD
Chain of Caspase-6 (Homo sapiens) (P55212 194-293 limits assumed): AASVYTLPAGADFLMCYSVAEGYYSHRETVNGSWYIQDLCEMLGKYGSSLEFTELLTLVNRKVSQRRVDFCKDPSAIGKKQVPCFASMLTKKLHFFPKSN

Activity change, negative = inhibition, inactive:
Cc1ccc(S(=O)(=O)N2CCCN(C(=O)c3ccoc3)CC2)cc1 1%
O=S(=O)(c1ccccc1)N1CCN(Cc2ccccc2)CC1 1.29%
[O-][n+]1c2c(nn1-c1ccccc1Cl)-c1nonc1CC2 4.6%
Cc1ccc(S(=O)(=O)N2CCN(C(=O)c3ccccc3)CC2)cc1 8.23%
O=C(C1COc2ccccc2O1)N1CCN(S(=O)(=O)c2ccccc2)CC1 (configuration not stated) -3.24%
Cc1ccc(S(=O)(=O)N2CCN(C(=O)C3COc4ccccc4O3)CC2)cc1 (configuration not stated) 5.54%
Cc1ccc(C(=O)N2CCN(S(=O)(=O)c3ccccc3)CC2)o1 0.801%
O=C(c1ccccc1)N1CCN(S(=O)(=O)c2ccc(Cl)cc2)CC1 3.42%
O=C(c1ccc(F)cc1)N1CCCN(S(=O)(=O)c2ccc(F)cc2)CC1 5%
CC(=O)N1CCCc2cc(S(=O)(=O)N3CCN(C(=O)C4COc5ccccc5O4)CC3)ccc21 (configuration not stated) 12%
Cc1cccc(C(=O)N2CCCN(S(=O)(=O)c3ccc4c(c3)OCCO4)CC2)c1 25%
O=C(c1ccc2c(c1)OCCO2)N1CCN(S(=O)(=O)c2ccccc2)CC1 6.42%
